Wnt bcat act: Wnt/beta-catenin pathway activators, primary screen, cell-based, plate reader, single point. Wnt/beta-catenin reporter cell assay, activator. activation, % at 9.35 µM. actives 1.2% (n = 300,000); in the data active means activation above about 30%, passing the limit was not always enough; inconclusive means no clear call, values can overlap the other calls
MITF TRPM1 HTS: activators of MITF-driven TRPM1 promoter reporter, primary screen, cell-based, SK-MEL-5, luciferase, single point; SK-MEL-5 TRPM1-promoter luciferase, 24 h; % of positive control, neutral wells = 0; activation, % at 12.5 µM; actives 0.75% (n = 300,000);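 active means mean activation of at least 80% with every replicate also reaching 80%; inconclusive means mean reaches 80% but some replicate falls short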
AF4-AF9 inh: inhibitors of AF4 peptide binding to AF9, primary screen, biochemical, AlphaScreen, biotin-AF4 peptide, FLAG-AF9, single point | Protein AF-9 (Homo sapiens), P42568 | inhibition, % at 10 µM | actives 0.47% (n = 350,000) | AID 651704, 2012;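 active means every replicate reaching a set inhibition limit, whatever the replicate mean, cut at about 25% in these data; inconclusive means mean inhibition reaches that limit but some replicates miss it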
Target sequence (P42568 whole entry, looked up): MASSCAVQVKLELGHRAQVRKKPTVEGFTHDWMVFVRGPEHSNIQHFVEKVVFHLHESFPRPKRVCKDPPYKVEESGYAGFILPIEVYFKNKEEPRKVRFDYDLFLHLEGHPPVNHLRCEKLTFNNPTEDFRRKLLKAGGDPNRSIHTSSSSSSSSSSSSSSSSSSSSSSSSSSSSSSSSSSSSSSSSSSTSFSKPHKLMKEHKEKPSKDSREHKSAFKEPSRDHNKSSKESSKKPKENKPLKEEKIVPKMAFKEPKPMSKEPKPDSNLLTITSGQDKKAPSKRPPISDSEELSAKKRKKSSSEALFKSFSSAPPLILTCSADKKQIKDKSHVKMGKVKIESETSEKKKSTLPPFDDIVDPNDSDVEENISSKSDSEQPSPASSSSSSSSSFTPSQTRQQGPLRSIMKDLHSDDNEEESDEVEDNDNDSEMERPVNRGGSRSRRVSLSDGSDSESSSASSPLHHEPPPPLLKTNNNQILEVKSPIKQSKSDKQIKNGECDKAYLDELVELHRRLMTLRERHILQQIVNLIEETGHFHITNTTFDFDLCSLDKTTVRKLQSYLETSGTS
rRNA inh HTS: reduced GFP signal of wild-type E. coli, primary screen, bacterial rRNA inhibitor project, GFP/RFP fluorescence, OD600, single point; E. coli WT GFP vs humanized-ribosome RFP mutants, 24 h; hits give low values; DMSO median 0, no signal -100; GFP signal change (wild-type ribosome), % (no concentration beside the values); actives 1.6% (n = 350,000);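 active means significant combined selectivity score with lowered wild-type GFP, culture density cut under 30%, mutant RFP and density less affected; inactive means any of these conditions unmet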
esBAF inh: Bmi1 luciferase reporter increase in mESCs, primary screen, esBAF inhibitor project, mouse ES cells, Bmi1 luciferase knock-in, single point | AID 602393, 2012 | actives 2% (n = 350,000) | reporter increase, % at 12.5 µM | 24 h; 100% = twice the neutral-well signal; in the data active means activation above about 40%; inconclusive means no clear call, values can overlap the other calls;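 further: a rise in the Bmi1 reporter signal indicates esBAF inhibition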
Numbers stand for hits; i = inactive; ? = inconclusive; nt = no result shown. Shown are actives, neighbours in structure and some others; about 3.7% of the full set was active somewhere.

SMILES	Wnt bcat act	MITF TRPM1 HTS	AF4-AF9 inh	rRNA inh HTS	esBAF inh
CO[C@H]1CN(C)C(=O)c2cc(NC(=O)c3ccc(F)cc3)ccc2OC[C@H](C)N(C(=O)CC2CC2)C[C@@H]1C	nt	nt	nt	i	i
COc1ccc2nc(SCC(=O)NCc3ccccc3)[nH]c2c1	i	i	i	i	i
Brc1ccc(-c2nnc(-c3cccnc3)o2)cc1	?	?	nt	i	nt
O=C1N/C(=N\S(=O)(=O)c2ccccc2)S/C1=C\c1cc([N+](=O)[O-])ccc1O	i	i	i	i	i
Nc1nc(SCc2ccccc2)c2ncn(Cc3ccccc3)c2n1	i	i	i	-17	i
O/C(=C\c1nc2ccccc2[nH]1)c1cccs1	39	i	i	i	42
Cc1cccc(S(=O)(=O)Nc2ccc3c(c2)OCCO3)c1	i	i	i	i	nt
Cc1ccc(NC(=O)COC(=O)c2ccc(-n3cnnn3)cc2)c(Br)c1	i	i	i	i	i
CCc1ccc(NC(=O)N(CCCN2CCOCC2)C(C)c2cc3cccc(OC)c3o2)cc1 (configuration not stated)	nt	i	nt	-22	i
Cc1ccc(C)c(NC(=O)c2cnn3ccccc23)c1	i	i	i	i	i
O=C(Nc1ccc2c(c1)CCC2)Nc1ccc2c(c1)OCO2	50	i	i	i	53
CCc1ccc(-c2cc(N)n(-c3ccccc3)n2)cc1	i	i	i	i	68
CCOC(=O)N1CCC(NC(=O)CSCc2nc(-c3cccc(OC)c3)oc2C)CC1	nt	nt	nt	nt	i
Brc1ccccc1-c1nnc(CSc2nncn2-c2ccccc2)o1	35.4	i	nt	nt	i
COc1ccccc1-c1ccc(Nc2cccc(C(C)=O)c2)nn1	i	i	i	i	50.7
C=CCSc1nc2c(cnn2-c2ccccc2)c(=O)n1N	56	nt	i	i	nt
Cc1noc(C)c1S(=O)(=O)N(C)C[C@H]1Oc2ccc(NC(=O)Cc3cn(C)c4ccccc34)cc2CC(=O)N([C@H](C)CO)C[C@H]1C	nt	nt	i	i	i
CC1(C(=O)NCCc2c[nH]c3ccccc23)CCN1CC1CCCCC1 (configuration not stated)	i	nt	i	-23	i
C[C@@H]1CN([C@H](C)CO)S(=O)(=O)c2ccc(-c3ccncc3)cc2O[C@H]1CN(C)C(=O)C1CCCCC1	nt	nt	nt	i	i
COc1cc(/C=N/N(C)c2ccccc2)cc(Cl)c1O	i	i	nt	nt	50.3
CC(=O)c1ccc(NC(=O)C2(c3ccccc3)CC2(Cl)Cl)cc1 (configuration not stated)	i	nt	33	i	i
CCOC(=O)[C@]12CCCC=C1N(Cc1ccc3c(c1)OCO3)C(=O)[C@H](CC(=O)NCC13CC4CC(CC(C4)C1)C3)C2	i	nt	i	i	nt
Cc1ccccc1CSCc1nc2ccccc2[nH]1	nt	i	i	-22	nt
COc1ccc2oc3ccccc3c(=O)c2c1	33	i	i	i	48
C[C@@H]1CCCCO[C@@H](CN(C)CC2CCCCC2)[C@@H](C)CN([C@H](C)CO)C(=O)c2cc(NC(=O)CCC(F)(F)F)ccc2O1	nt	nt	nt	i	i
SMILES	Wnt bcat act	MITF TRPM1 HTS	AF4-AF9 inh	rRNA inh HTS	esBAF inh
Cc1nnc2sc(SCC(=O)N3CCc4ccccc43)nn2c1=O	i	i	i	i	i
CSc1nc(NCCCO)c2c3c(sc2n1)CN(C)CC3	i	i	i	i	nt
Cn1cc(C(=O)C(=O)NCCc2ccccc2)c2ccccc21	i	i	i	i	i
Cn1c(CSc2ccccc2)c(C#N)c2ccccc21	nt	i	nt	nt	63
O=c1oc2ccc(Cl)cc2nc1/C=C(\O)c1cccs1	i	nt	i	i	nt
COc1ccc(C(=O)Nc2ccccc2C(=O)Nc2ccccc2C(=O)O)cc1	i	nt	i	i	?
COc1ccc(C(=O)Nc2ccc3c(c2)OC[C@H](C)N(C(C)=O)C[C@H](C)[C@@H](OC)CN(C)C3=O)cc1	nt	nt	i	i	i
CCc1nc2ccc(C(=O)NCCNC(C)=O)cn2c1N(CC)CCOC	i	nt	46	i	i
CCN(CC)c1ccc(-n2cc3c(=O)n(C)c(=O)n(C)c3c2)cc1	nt	i	nt	nt	?
CC(=O)c1ccc(Nc2ccc(-c3ccccc3C)nn2)cc1	38.7	85.1	i	i	82.5
O=C(O)/C=C/c1ccc(S(=O)(=O)Nc2ccc(OCc3ccccc3)cc2)cc1	i	i	i	-24	i
O=c1[nH]c2ccccc2nc1/C=C/c1ccc(F)cc1	i	i	i	i	56
CCC(=O)NC(=S)Nc1ccc(N2CCOCC2)cc1	i	i	i	i	nt
O=C(Nc1cccc(F)c1)c1ccc2c(c1)OCO2	nt	i	nt	nt	78
COc1ccc(OCC(=O)NCCc2c[nH]c3ccccc23)cc1	i	i	i	nt	nt
COc1ccc(NC(=O)Nc2c(O)ccc3ccccc23)cc1	i	i	i	-25.6	nt
CO[C@@H]1CN(C)C(=O)c2cc(NC(=O)C3CCC3)ccc2OC[C@@H](C)N(C(=O)NC(C)C)C[C@H]1C	nt	nt	i	i	i
CCc1nc2c(OCC(=O)N(C)C)cccn2c1N(C=O)Cc1ccc(OC)cc1	i	nt	i	i	i
COC(=O)c1sccc1-c1ccc(C(=O)Nc2cccnc2)o1	i	97	nt	nt	i
COc1ccc(-c2cn3c(C)c(C(=O)NC(C)C)sc3n2)cc1	i	i	nt	nt	i
C=CCNC(=O)c1cc2c(=O)n3ccccc3nc2s1	35.8	i	i	i	i
CC1CCCN(C(=O)c2ccc3c(=O)n(C4CCCC4)c(=S)[nH]c3c2)C1 (configuration not stated)	i	i	i	i	i
COc1ccc(OC)c(C=NN=Cc2cc(OC)ccc2OC)c1	i	nt	i	i	i
Cc1ccc(NC(=O)C2(S(=O)(=O)c3ccc(C)cc3)CC2)cc1	i	i	i	i	i
COc1ccc(N(CC(=O)Nc2cc(Cl)ccc2C)S(=O)(=O)c2c(C)noc2C)cc1	i	i	i	-29	i
SMILES	Wnt bcat act	MITF TRPM1 HTS	AF4-AF9 inh	rRNA inh HTS	esBAF inh
Cc1cc2nc(-c3ccc(SCC(=O)Nc4ccc(S(=O)(=O)N5CCCC5)cc4)nc3)[nH]c2cc1C	47	i	nt	nt	nt
O=C(N/N=C\c1cc2c(cc1[N+](=O)[O-])OCO2)c1cccs1	i	i	i	i	i
CC1CC1C(=O)Nc1nc(-c2ccccn2)cs1 (configuration not stated)	i	i	nt	nt	51
CCn1c(CSc2nc3ccccc3n2C)nc2ccccc21	i	i	nt	nt	i
Cc1ccc(C)c(OCc2cc(C(=O)N3CC[C@H](O)C3)no2)c1	37.2	132.5	i	i	47.2
Clc1cccc(-c2nc3ccc(Br)cn3c2Cc2ccsc2)c1	i	nt	i	i	43
Cc1ccc(CNC(=O)CCc2ccc(S(=O)(=O)NCC(C)C)cc2)cc1	i	i	i	i	nt
Cc1cnc(C(=O)Nc2ccc(OC(F)(F)F)cc2)cn1	i	nt	i	i	44
Cn1ccsc1=NC(=O)c1ccc(CS(C)(=O)=O)cc1	i	i	i	i	i
